# Results taken from PubChem BioAssay AID2653 (National Center for Advancing Translational Sciences (NCATS), 2010).
# Results filed as inconclusive are left out. The source made the active and inactive calls. The call rests on the fitted dose curve; in most records, active means well fitted curve in the direction sought with a large enough effect; inconclusive means small, poorly fitted or top-dose-only effect, or another doubt; inactive means no such curve, though single readings can be large or run the other way.
# Test: Secondary Assay for Activators of Human Pyruvate Kinase M2 isoform - Cell Titer Glo Cytotoxicity for Probe SAR; further: % of control where 0% means no effect
# Settings: HeLa viability, CellTiter-Glo ATP luminescence, 24 h; series mostly up to 58.2 µM; activity change, negative = cytotoxicity: at the top concentration
# Description: NIH Chemical Genomics Center [NCGC]
# Matthew G. Vander Heiden, M.D., Ph.D. [Harvard Medical School, 77 Avenue Louis Pasteur, Boston, MA 02115]
# We have identified a series of activators of the M2 isoform of human pyruvate kinase. The assay described here examines the cytotoxicity of these compounds by measuring the total ATP content of Hela cells after 24 hrs of exposure to compound.
# 500 Hela cells/ 4ul in media (DMEM with high glucose, 10% FBS, 1x Pen Strep, 1x NEAA) were dispensed into a white solid 1536-microwell plate with a Thermo Multidrop. The plates were incubated at 37 degrees Celsius for 24 hours. The cells were then treated with compounds using the Kalypsys pin tool, delivering 23 nl of test compounds and the control doxorubicin. The plates were then incubated for an additional 24 hours at 37 degrees C after which 4 ul of Promega Cell-Titer Glo was dispensed using the Thermo Multidrop. The plates were incubated at room temperature for 10 min before reading luminescence on the Perkin Elmer ViewLux with images collected with 2x binning and a 5 sec exposure time.
row,SMILES,"activity change, negative = cytotoxicity"
1,CNc1cc2c(cc1S(=O)(=O)Nc1ccc(C)c(C)c1)CCC(=O)N2,-25.8% (inactive)
2,Cc1ccc(N2C(=O)c3ccccc3C2=O)c(C)c1,-18.8% (inactive)
3,Cc1cccc(OC2=NS(=O)(=O)c3ccccc32)c1,2.84% (inactive)
4,CC(=O)N1CCc2cc(S(=O)(=O)Nc3ccc(C)c(C)c3)ccc21,-12.7% (inactive)
5,Cc1ccc(NS(=O)(=O)c2cc3c(cc2Cl)CCC(=O)N3)cc1Cl,-21.2% (inactive)
6,CC(=O)Nc1ccc(S(=O)(=O)Nc2ccc(C)c(C)c2)cc1,-3.49% (inactive)
7,O=S1(=O)N=C(Oc2cccc(Cl)c2)c2ccccc21,-7.68% (inactive)
8,Cc1cc(NS(=O)(=O)c2ccc3c(c2)CCC(=O)N3)ccc1F,-7.09% (inactive)
9,Cc1ccc(Cl)cc1NS(=O)(=O)c1cc2c(cc1Cl)CCC(=O)N2,-25.3% (inactive)
10,Cc1ccc(N[S+](=O)([O-])c2cc3c(cc2CCc2ccccc2)NC(=O)CO3)cc1C,-10.3% (inactive)
11,Cc1cc(NS(=O)(=O)c2ccc3c(c2)CCC(=O)N3)ccc1Cl,-4.72% (inactive)
12,Cc1ccc(NS(=O)(=O)c2ccc3c(c2)CC(=O)N3)cc1C,-14.8% (inactive)
13,O=C1CCc2cc(S(=O)(=O)Nc3cccc(Br)c3)ccc2N1,-2.99% (inactive)
14,O=C1c2ccccc2C(=O)N1c1ccc2ncccc2c1,-4.32% (inactive)
15,COc1cc(F)c(S(=O)(=O)N2CCCN(S(=O)(=O)c3cccc(N)c3)CC2)c(F)c1,-9.41% (inactive)
16,O=C1c2ccccc2C(=O)N1c1cccc(Cl)c1,-21.7% (inactive)
17,O=C1CCc2cc(S(=O)(=O)Nc3ccc(Cl)c(Cl)c3)ccc2N1,-17.3% (inactive)
18,Cc1ccc(NS(=O)(=O)c2ccc(N3CCCC3=O)cc2)cc1C,-23% (inactive)
19,Cc1ccccc1NS(=O)(=O)c1ccc2c(c1)CCC(=O)N2,-15.2% (inactive)
20,Cc1ccn2c(NCc3ccco3)c(-c3ccccc3)nc2c1,-7.39% (inactive)

row,SMILES,"activity change, negative = cytotoxicity"
1,Cc1ccc(NS(=O)(=O)c2ccc3c(c2)CCN(C(=O)C(F)(F)F)C3)cc1C,-3.41% (inactive)
2,Cc1ccn2c(NC3CCCCC3)c(-c3ccc(C)o3)nc2c1,-12.8% (inactive)
3,COc1ccc(NS(=O)(=O)c2ccc3c(c2)CCC(=O)N3)cc1,-24.1% (inactive)
4,O=C1c2ccccc2C(=O)N1Cc1ccccn1,-8.82% (inactive)
5,O=C1c2ccccc2C(=O)N1c1cc(=O)c2ccccc2[nH]1,-22% (inactive)
6,O=C1CCc2cc(S(=O)(=O)Nc3ccccc3Cl)ccc2N1,-10.2% (inactive)
7,CC(=O)Nc1cccc(S(=O)(=O)Nc2ccc(C)c(C)c2)c1,1.12% (inactive)
8,O=C1CCc2cc(S(=O)(=O)NCc3ccccc3)ccc2N1,-12.7% (inactive)
9,Cc1ccc(NS(=O)(=O)c2cc3c(cc2Br)NC(=O)CO3)cc1C,-10.6% (inactive)
10,O=C1c2ccccc2C(=O)N1Cc1cccnc1,-7.71% (inactive)
11,O=S1(=O)N=C(Oc2ccc(Cl)cc2)c2ccccc21,2.68% (inactive)
12,Cc1ccc(NS(=O)(=O)c2ccc(-c3ccccc3)cc2)cc1C,1.34% (inactive)
13,Cc1ccc(NS(=O)(=O)c2ccc3c(c2)CC(=O)N3C)cc1C,-16% (inactive)
14,CCNc1cccc(S(=O)(=O)N2CCN(S(=O)(=O)c3ccc4c(c3)OCCO4)CC2)c1,-17.2% (inactive)
15,CSc1cc2c(s1)c1cnn(Cc3cccc(O)c3)c(=O)c1n2C,1.75% (inactive)
16,O=C1CCc2cc(S(=O)(=O)Nc3ccccc3-c3ccccc3)ccc2N1,-19.6% (inactive)
17,Cc1ccc(NS(=O)(=O)c2ccc(Cl)cc2)cc1C,-4.87% (inactive)
18,Cc1ccc(NS(=O)(=O)c2ccc3c(c2)n(C)c(=O)n3C)cc1C,-15.9% (inactive)
19,Cc1ccc2nc(-c3ccc(C)o3)c(NC3CCCC3)n2c1,-16.7% (inactive)
20,O=C1c2ccccc2C(=O)N1c1nccs1,-15.3% (inactive)
